Assay outcomes: PubChem BioAssay, National Center for Advancing Translational Sciences (NCATS)
Rows were chosen to be rich in hits. Some 2.4% of all compounds tested hit in one or more screens of this group.
TDP1 inh: qHTS Assay for Inhibitors of Tyrosyl-DNA Phosphodiesterase (TDP1) | recombinant TDP1, AlphaScreen DNA substrate cleavage | Potency, µM (series often up to 130 µM), for inactives: at the top dose activity change, negative = inhibition, hits mostly inhibitors | Tyrosyl-DNA phosphodiesterase 1 (Homo sapiens), Q9NUW8 | hit rate 0.28% among 350,000 | AID 485290, 2010; active = well fitted curve in the direction sought with a large enough effect; inconclusive = small, poorly fitted or top-dose-only effect, or another doubt; inactive = no such curve, though single readings can be large; an effect the other way counts as inactive or inconclusive; also: % is scaled to controls: 0 for no effect and ±100 for the full control effect; nearly all actives have a fitted effect of over 40% in size
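Here, a 5' biotin and 3' phosphotyrosine-FITC DNA oligonucleotide reports Tdp1 activity: intact substrate bridges AlphaScreen beads, while cleavage leaves a 3' phosphate and drops signal. All incubations at room temperature.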
Rango complex inh: qHTS Assay for Inhibitors of Rango (Ran-regulated importin-beta cargo) - Importin beta complex formation | hit rate 0.031% among 340,000 | Rango CFP/YFP FRET sensor + importin beta, 45 min | Importin subunit beta-1 (Homo sapiens), Q14974 | Potency, µM (titrated, usually from 92.2 µM), for the others: at the top dose inhibition of complex formation;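 also: 0% = DMSO wells and 100% = buffer wells lacking importin beta; nearly all actives have a fitted effect of over 15% in size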
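FRET biosensor Rango (snurportin 1 IBB between N-terminal EYFP and C-terminal Cerulean), 50 nM in PBS/1 mM DTT/0.02% Tween-20/0.1% BSA, preincubated 5 min RT with compound; 0.125 microM importin beta added, 45 min RT, CFP/YFP FRET ratio read.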
ClpP mod: qHTS Assay for Activators of ClpP; Potency, µM (highest dose often 57.5 µM), without a hit: at the top dose activity change, negative = active; hit rate 1.9% among 340,000; AID 651965, 2013; purified B. subtilis ClpP, FRET peptide cleavage, 20 min; active = well fitted falling curve with a large enough effect; inconclusive = small, poorly fitted or top-dose-only effect; inactive = no such curve, though single readings can be large or run the other way; also: the source files actives as falling curves though it sought activators and does not explain the sign; nearly all actives have a fitted effect of over 65% in size
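Buffer: 100 mM Tris/HCl pH8, 100 mM KCl, 0.05% low protease BSA, 2.5% glycerol, 0.01% Tween-20. ClpP 10 microg/mL final; 20 min RT; delta FRET normalized to ADEP and DMSO controls.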
12-LOX inh: Primary qHTS assay for inhibitors of human arachidonate 12S-lipoxygenase (ALOX12): Round 2. Polyunsaturated fatty acid lipoxygenase ALOX12 (Homo sapiens), P18054. purified 12hLO, xylenol orange hydroperoxide absorbance. Potency, µM (doses to about 108 µM), for the others: top-dose activity change, negative = inhibition, most hits filed as inhibitors. hit rate 1.1% among 580,000. AID 1671190, 2021; active = well fitted curve in the direction sought with a large enough effect; inconclusive = small, poorly fitted or top-dose-only effect, or another doubt; inactive = no such curve, though single readings can be large; an effect the other way counts as inactive or inconclusive; also: % is scaled to controls: 0 for no effect and ±100 for the full control effect
Target sequence (P18054 whole entry, looked up): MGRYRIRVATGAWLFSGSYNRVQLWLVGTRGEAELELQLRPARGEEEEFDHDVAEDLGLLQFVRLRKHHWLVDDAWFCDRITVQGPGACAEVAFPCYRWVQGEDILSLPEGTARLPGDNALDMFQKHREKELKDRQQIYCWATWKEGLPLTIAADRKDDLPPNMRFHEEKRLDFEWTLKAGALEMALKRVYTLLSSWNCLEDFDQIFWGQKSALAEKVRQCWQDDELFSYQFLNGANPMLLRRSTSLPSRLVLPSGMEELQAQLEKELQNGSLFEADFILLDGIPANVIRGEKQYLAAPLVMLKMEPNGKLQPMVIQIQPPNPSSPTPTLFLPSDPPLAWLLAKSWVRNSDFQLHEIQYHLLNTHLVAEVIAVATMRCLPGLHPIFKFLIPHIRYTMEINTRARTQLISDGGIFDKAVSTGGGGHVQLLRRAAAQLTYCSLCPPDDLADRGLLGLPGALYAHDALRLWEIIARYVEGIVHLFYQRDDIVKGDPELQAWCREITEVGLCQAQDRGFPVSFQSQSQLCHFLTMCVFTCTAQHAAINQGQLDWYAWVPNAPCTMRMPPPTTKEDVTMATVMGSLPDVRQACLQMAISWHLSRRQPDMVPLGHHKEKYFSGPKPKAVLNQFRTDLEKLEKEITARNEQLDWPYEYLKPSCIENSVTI
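Purified human 12hLO at 150 nM in 25 mM Hepes, 0.01% Triton X-100, pH 7.0, preincubated 15 min at room temperature with compound. Reaction started with 40 uM arachidonic acid, 30 min at room temperature. Hydroperoxide measured by Fe-xylenol orange, 573/405 nm absorbance ratio.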
Rango dissoc inh: qHTS Assay for Inhibitors of RanGTP induced Rango (Ran-regulated importin-beta cargo) - Importin beta complex dissociation. Biochemical FRET Rango-importin beta, RanGTP-induced dissociation. AID 540253, 2011. Potency, µM (titrated, usually from 46.1 µM), inactives show at the top dose activity change, negative = inhibition. hit rate 0.071% among 340,000. Snurportin-1 (Homo sapiens) + GTP-binding nuclear protein Ran (Homo sapiens) + Importin …; also: % of control where 0% means no effect; nearly all actives have a fitted effect of over 45% in size
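Quantitative HTS using a FRET biosensor: 0.1 uM Rango, 0.25 uM importin beta, 0.6 uM Ran, 2 mM GTP, 0.2 uM RCC1 final, PBS with DTT, Tween-20 and BSA. Post-read taken 45 min after Ran addition.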
PTAP TSG101 blk: qHTS Assay for Iinhibitors of HIV-1 Budding by Blocking the Interaction of PTAP/TSG101. Fluorescence polarization, FITC-PTAP peptide / Tsg101 binding. Potency, µM (doses to about 115 µM), without a hit: top-dose activity change, negative = inhibition, actives largely listed as inhibitors. 340,000 tested, under 10 active; active = well fitted inhibition curve with a large enough effect in the main read-out, with a control signal flat, not every such curve was filed as active; inconclusive = small, poorly fitted or top-dose-only effect, or effect the other way, or a change in a side signal; inactive = no such curve, though single readings can be large or run the other way; also: % of control where 0% means no effect
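Tsg101 binding domain (10 uM final) was mixed with compound and a FITC-labeled PTAP peptide (50 nM final) in HEPES pH 7.5 buffer with NaCl, Tween 20, EDTA and TCEP; fluorescence polarization was read after 20 min at r.t.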
* marks the source's active call; other numbers are inactive results; ? = inconclusive; nt = no result given; [ ] = another dose, or the depositor's remark. Unless noted, calls follow the shape of the full dose curve. Potency is read from the fitted curve at half-maximal effect.

SMILES	TDP1 inh	Rango complex inh	ClpP mod	12-LOX inh	Rango dissoc inh	PTAP TSG101 blk
CSc1nc2n(n1)C(c1ccc(Cl)c(Cl)c1)C1=C(CCCC1=O)N2 (stereo unspecified)	nt	nt	nt	-10%	nt	nt
Cc1ccnc(NC(=S)N2CCN(c3cccc(C(F)(F)F)c3)CC2)c1	-1%	?	nt	22µM*	-22%	1%
NC(=O)CN1CCC(C(=O)N2CCCC(CO)(CC3CC3)C2)CC1 (stereo unspecified)	nt	nt	nt	3%	nt	nt
COc1ccc(C(CC(=O)N2CCOCC2)c2c(OC)cc(OC)c3c(-c4ccccc4)cc(=O)oc23)cc1 (stereo unspecified)	-4%	0%	-2%	?	-1%	nt
COc1cccc(CN2CCc3c(cc(C(=O)NCc4cccs4)n3C)C2)c1	nt	nt	nt	93%	nt	nt
COc1ccc(-c2nnc(CCC(=O)N3CCCCC3)c(=O)[nH]2)cc1	nt	nt	nt	-5%	nt	nt
COc1ccc2c(c1)c(=O)oc1cc(OCC(=O)NC3CCCCC3)ccc12	nt	-4%	8.9µM*	?	3%	-2%
CCS(=O)(=O)NC1CCc2nnc(C3CC3)n2CC1 (stereo unspecified)	nt	nt	nt	38%	nt	nt
Cc1ccsc1/C=N/Nc1ccc(F)cc1F	nt	-2%	nt	40µM*	33%	-7%
O=C(/C=C/c1c(Cl)nc2ccccn12)N1CCN(c2ccc(F)cc2)CC1	79µM*	1%	nt	-4%	5%	-1%
O=C(Cc1cccs1)N1CCN(c2cc(C(F)(F)F)ncn2)CC1	nt	nt	nt	35µM*	nt	nt
CC(=O)Nc1cc(NC(C)=O)cc(C(=O)NCC2(N3CCOCC3)CCCCC2)c1	22µM*	2%	-1%	-25%	0%	0%
Cc1ccc(S(=O)(=O)C(C#N)c2nc3ccccc3nc2N2CCN(C)CC2)cc1C (stereo unspecified)	6%	-1%	-14%	?	?	?
Cc1cc(C)c(S(=O)(=O)Nc2cccc(-c3cn4ccccc4n3)c2)c(C)c1	12%	nt	28µM*	-11%	nt	nt
C[N+](C)(CCCCCCCCCC[N+](C)(C)C1CCCCC1)C1CCCCC1	nt	nt	nt	16µM*	nt	nt
CCOc1ccc(C(N)=S)cc1	nt	nt	nt	14µM*	nt	nt
CC(Oc1ccccc1F)C(=O)Nc1ccc(-c2nc3ccccc3s2)cc1 (stereo unspecified)	3%	nt	3.2µM*	-2%	nt	nt
CCN(c1ccccc1)S(=O)(=O)c1ccc(OCc2c(C)noc2C)cc1	0%	3%	0%	0%	-4%	-2%
O=C1CCCC2=C1C(c1ccc(O)c(O)c1)Nc1ccc3ccccc3c12 (stereo unspecified)	nt	-1%	nt	0%	16%	0%
CC1=C(C(=O)OC(C)C)C(c2cccnc2)C2=C(CCCC2=O)N1 (stereo unspecified)	-4%	?	28µM*	-1%	?	-5%
CCOC(=O)c1[nH]c2ccc(OC)cc2c1NC(=O)CN1CCC2(CC1)OCCO2	-2%	2%	14µM*	47%	8%	-6%
N#Cc1c(N2CCN(C(=O)C(=O)NCC3CCCO3)CC2)nc(-c2ccccc2)c2c1CCCC2 (stereo unspecified)	nt	nt	nt	-10%	nt	nt
COc1ccc(/C=C2/C(=O)ON=C2C)cc1Br	nt	0%	0%	?	-6%	0%
Cc1ccc(-c2nc(C#N)c(N3CCN(C(=O)c4cccs4)CC3)o2)cc1	nt	nt	nt	-7%	nt	nt
CCCC12CN(C(C)=O)CC(CCC)(CN(C(C)=O)C1)C2=O	nt	nt	nt	20%	nt	nt
SMILES	TDP1 inh	Rango complex inh	ClpP mod	12-LOX inh	Rango dissoc inh	PTAP TSG101 blk
NC(=O)[C@H](Cc1ccc(O)cc1)NC(=O)C1=C[C@@H](NC(=O)c2cccnc2)[C@@H](O)[C@H](O)C1	nt	nt	nt	12%	nt	nt
C[C@@H](NC(=O)[C@@]1(O)C[C@@H](O)[C@H](O)[C@@H](NS(=O)(=O)c2cccc(C(F)(F)F)c2)C1)C(N)=O	nt	nt	nt	69%	nt	nt
CCOC(=O)C1(CCOc2ccccc2)CCN(Cc2cc(OC)ccc2OC)CC1	nt	-3%	-1%	-9%	-8%	-5%
O=C(CCC1CCCN(Cc2cccn2-c2ccccn2)C1)Nc1ccccc1F (stereo unspecified)	nt	nt	nt	20%	nt	nt
CC(NC(=O)COc1cccc(Br)c1)C(=O)O (stereo unspecified)	1%	7%	28µM*	-22%[57.4 µM]	4%	-1%
CCCCNC(=S)NCc1ccc2c(c1)cc(C)n2C	8%	-2%	0%	40µM*	-16%	-2%
CN(Cc1ccc(F)cc1F)C(=O)c1cc(Br)ccc1O	nt	nt	nt	10µM*	nt	nt
Cc1nn(-c2ccccc2)c(C)c1/C=N/NC(=O)c1cccs1	0%	0%	25µM*	9%	2%	1%
COc1ccc(OCc2ccc(-c3nc(C#N)c(NCc4ccccc4)o3)o2)cc1	10%	nt	11µM*	-11%	nt	nt
CC(/C=C/c1ccc(C)o1)=C\C(=O)O	2%	1%	-2%	-11%	1%	0%
COc1ccc(OC)c(C(c2nnnn2C2CCCC2)N2CCN(c3ccc(F)cc3)CC2)c1 (stereo unspecified)	2%	1%	-6%	?	-9%	-5%
Oc1ccc(Cl)cc1C=Nc1ccccc1Br	-3%	-6%	?	-12%	0%	1%
CCCc1cc(=O)n2c(C(=O)NCc3ccccc3)c(C(=O)Nc3ccc(Cl)cc3C)sc2n1	nt	nt	nt	6%	nt	nt
COc1ccc(C2(C(=O)N3CCC4(CC3)N(C)C(=O)CS4=O)CC2)cc1 (stereo unspecified)	nt	nt	nt	3%	nt	nt
O=C(NN1CCOCC1)c1cc(-c2cccs2)nc2ccccc12	3%	5%	10µM*	6%	5%	-4%
N/C(=N\OCc1ccccc1)c1nonc1N	1%	0%	-2%	3%	7%	-1%
O=C(NC1CCCCC1)O[C@@H]1CO[C@H]2[C@@H]1OC[C@@H]2n1nnnc1SCc1ccco1	nt	nt	nt	3.5µM*	nt	nt
N#CC1=C(N)SC(N)=C(C#N)C1c1ccnc2ccccc12	-2%	?	-10%	4.5µM*	?	15%
CCOC(=O)c1oc2ccc(OC)cc2c1NC(=O)CN1CCN(C)CC1	2%	-2%	16µM*	-16%	2%	-3%
O=C(C[n+]1cccc(O)c1)Nc1ccc(Br)cc1	-3%	-2%	28µM*	-4%	0%	-1%
